Sampled rows, rich in hits. Any-hit rate of the full collection: about 19%.
TDP1 cell CPT – growth inhibition of DT40 Tdp1-/-;hTDP1 cells with camptothecin (screen for TDP1 inhibitors). chicken DT40 Tdp1-/-;hTDP1 cells + 20 nM CPT, ATP luminescence, 48 h. AID 686979. Potency, µM (titrated, usually from 46.2 µM), for the others: top-dose activity change, negative = growth inhibition, actives largely listed as inhibitors. actives 12% (n = 420,000); further: potency means the concentration at half of the fitted maximal effect; nearly all actives have a fitted effect of over 55% in size
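Chicken DT40 Tdp1-/- cells stably complemented with human TDP1 were seeded at 400 cells/well in medium containing 20 nM camptothecin, exposed to pin-transferred compounds, and grown at 37 °C for at least 48 hr. Viability was read as ATP luminescence.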
TDP1 cell noCPT – qHTS for Inhibitors of human tyrosyl-DNA phosphodiesterase 1 (TDP1): qHTS in cells in absence of CPT. Potency, µM (titrated, usually from 46.2 µM), inactives show at the highest dose activity change, negative = growth inhibition, actives largely listed as inhibitors. DT40 Tdp1-/- hTDP1 cells, no CPT, ATP luminescence, 48 h. AID 686978, 2013. actives 15% (n = 420,000); further: potency means the concentration at half of the fitted maximal effect; nearly all actives have a fitted effect of over 55% in size
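Readout: luminescence from CellTiter-Glo after 30 min in the dark at RT. Cells: DT40 Tdp1-/- with stable hTDP1, 400/well. Exposure: compounds alone, ≥48 hr, 37 °C.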
ELG1 DNA repair – ELG1-dependent DNA repair inhibition; Potency, µM (top dose mostly 46.1 µM), for inactives: at the top dose activity change, negative = inhibition, most hits filed as inhibitors; HEK293T ELG1-luciferase reporter, luminescence, 16 h; DNA damage induced by 5-fluorouridine; actives 2.3% (n = 330,000); AID 504467; further: potency means the concentration at half of the fitted maximal effect; nearly all actives have a fitted effect of over 55% in size
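Quantitative HTS, concentration-response format. 2,000 cells/well co-treated with 5-fluorouridine and compound, 16 hr in 5% CO2 at 37 °C; ONE-Glo luminescence read after 30 min.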
HT1080 IDH1KD tx – kills HT-1080 cells with IDH1 knockdown; HT-1080 IDH1 knockdown viability, ATP luminescence, 48 h; Potency, µM (series often up to 46.1 µM), inactives show top-dose activity, negative = toxicity, most hits filed as cytotoxic; actives 2% (n = 360,000); AID 686971;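 further: potency means the concentration at half of the fitted maximal effect; 0% = DMSO wells and -100% = cell-free medium wells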
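Using the IDH1-knockdown HT-1080 line run in the same batch and compound series as the NT line, viability after 48 h at 37 °C was determined by CellTiter-Glo luminescence and expressed as % activity.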
IL1B secr inh – inhibitors of inflammasome signaling (IL-1 beta secretion). actives 4.7% (n = 360,000). activity change, % at 57.5 µM. THP-1 LPS/ATP IL-1B secretion, AlphaLISA, 16 h; stronger effect = lower value; in the data active means activity change below about -50%; inconclusive means mostly about -30% to -49%
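Secreted IL-1B measured by AlphaLISA bead assay after 16 h compound exposure of THP-1 cells; compounds (final up to 57.5 uM) added 1 h before LPS (250 ng/mL) and ATP (1.25 mM) stimulation; lower signal means less secretion.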
HT1080-NT tox – kills 2HG-producing HT-1080-NT fibrosarcoma cells; HT-1080-NT fibrosarcoma viability, CellTiter-Glo ATP luminescence, 48 h; Potency, µM (highest dose often 46.1 µM), inactives show at the highest dose activity, negative = less viability, actives largely listed as cytotoxic; actives 1.6% (n = 360,000); AID 686970;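 further: NT is the 2HG producing partner of a matched IDH1 knockdown line; potency means the concentration at half of the fitted maximal effect; 0% = DMSO-treated cells and -100% = media-only wells without cells; nearly all actives have a fitted effect of over 55% in size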
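Toxicity toward the 2HG-producing NT line was scored as %Activity, normalised to DMSO and no-cell wells, from CellTiter-Glo luminescence after 48 hours' treatment.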
* = called active by the depositor; [ ] = another dose, or the depositor's remark. Unless noted, the call rests on the fitted dose curve; in most records, active means well fitted curve in the direction sought with a large enough effect; inconclusive means small, poorly fitted or top-dose-only effect, or another doubt; inactive means no such curve, though single readings can be large; an effect the other way counts as inactive or inconclusive. Unless noted, on the % scale 0 is the no-effect control and ±100 the full control effect.

`COc1cc2c(cc1OC)-c1c(OC)c(OC)cc3c1[C@H](C2)N(C)CC3` gave TDP1 cell CPT inconclusive, TDP1 cell noCPT 16µM*, ELG1 DNA repair 0%, HT1080 IDH1KD tx -5%, IL1B secr inh -1 and HT1080-NT tox -2%.
For COc1cc2[nH]c(=O)n(Cc3ccc(C(=O)N4CCN(c5ccc(Cl)cc5)CC4)cc3)c(=O)c2cc1OC the results were TDP1 cell CPT 3.3µM* and TDP1 cell noCPT 2.9µM*.
Screening Cc1c(C(=O)OC2CCCCC2)[nH]c2c1C(=O)CC(c1ccccc1)C2 (configuration not stated) returned TDP1 cell CPT 4.6µM* and TDP1 cell noCPT 2.1µM*.
Screening O=Cc1ccccc1 returned TDP1 cell CPT 4% and TDP1 cell noCPT 16%.
For CCOC(=O)C1(C)CCN1C(=O)c1cc(OC)c(OC)c(OC)c1 (configuration not stated) the results were TDP1 cell CPT inconclusive, TDP1 cell noCPT inconclusive, HT1080 IDH1KD tx 16%, IL1B secr inh 33 and HT1080-NT tox 15%.
For COC(=O)C1=C(c2cccc(C#N)c2)C[C@@H]2CC[C@H]1N2C(=O)NCCCOC(C)C the results were TDP1 cell CPT 4%, TDP1 cell noCPT -10%, ELG1 DNA repair 3%, HT1080 IDH1KD tx 5%, IL1B secr inh 0 and HT1080-NT tox 2%.
Screening COc1ccc(C(=O)C2CCCN(C3CSCCSC3)C2)c(OC)c1 (configuration not stated) returned TDP1 cell CPT inconclusive, TDP1 cell noCPT 23µM*, ELG1 DNA repair inconclusive, HT1080 IDH1KD tx -3%, IL1B secr inh -6 and HT1080-NT tox -7%.
For CC(=O)N1N=C2C3CCN(CC3)C2C1c1ccc(Br)cc1 (configuration not stated) the results were TDP1 cell CPT 3%, TDP1 cell noCPT -4%, ELG1 DNA repair -3%, HT1080 IDH1KD tx 2%, IL1B secr inh 0 and HT1080-NT tox 1%.
Screening CCN1C(=O)/C(=C\c2ccc([N+](=O)[O-])s2)C(=O)NC1=S returned ELG1 DNA repair 11%.
For Nc1ncnc2c1ncn2[C@@H]1O[C@H](COP(=O)(O)CP(=O)(O)O)[C@@H](O)[C@H]1O the results were TDP1 cell CPT 4.1µM*, TDP1 cell noCPT inconclusive, HT1080 IDH1KD tx -20%, IL1B secr inh -1 and HT1080-NT tox inconclusive.
For COc1cc([C@@H]2c3cc4c(cc3[C@H](OC(C)=O)[C@H]3COC(=O)[C@@H]23)OCO4)cc(OC)c1OC the results were TDP1 cell CPT 1.1µM* and TDP1 cell noCPT 1.1µM*.
For Cc1cccc(OP(=O)(NCc2ccccc2)Oc2cccc(C)c2)c1 the results were TDP1 cell CPT inconclusive, TDP1 cell noCPT 26µM*, ELG1 DNA repair inconclusive, HT1080 IDH1KD tx -17%, IL1B secr inh -27 and HT1080-NT tox -11%.
CCCCN1C(=O)NC(=O)C2(Cc3c(nc4c(C)cccn4c3=O)N3CCc4ccccc4C32)C1=O (configuration not stated) was read as TDP1 cell CPT 21µM*, TDP1 cell noCPT 16µM*, ELG1 DNA repair 21µM*, HT1080 IDH1KD tx -5%, IL1B secr inh 26 and HT1080-NT tox 0%.
NC1C[C@H]1c1ccccc1 (some centres not stated) was read as TDP1 cell CPT -12% and TDP1 cell noCPT -5%.
Screening CC[C@@]1(O)C(=O)OCc2c1cc1n(c2=O)Cc2cc3c(N)cccc3nc2-1 returned TDP1 cell CPT 0.16µM*, TDP1 cell noCPT 0.13µM*, ELG1 DNA repair inconclusive, HT1080 IDH1KD tx 1.3µM*, IL1B secr inh -112* and HT1080-NT tox 2.1µM*.
For CN1C(=O)CN=C(c2ccccc2)c2cc([N+](=O)[O-])ccc21 the results were TDP1 cell CPT inconclusive and TDP1 cell noCPT 17µM*.
`C=C(C=O)C[C@@H]1C[C@H](O)C2OC3C[C@]4(C)OC5/C=C\CC6OC7C(CC=CCC6OC5CCCC4OC3CC2O1)OC1CC2OC3CC(=O)OC3C[C@@H](C)C[C@@]2(C)OC1C[C@@H]7C` (some centres not stated) gave TDP1 cell CPT 0.65µM*, TDP1 cell noCPT 0.58µM*, ELG1 DNA repair 4.1µM*, IL1B secr inh -102* and HT1080-NT tox 8.2µM*.
Screening CC(C)(O)[C@@H]1C2OC(=O)[C@@H]1[C@]1(O)C[C@H]3O[C@]34C(=O)O[C@H]2[C@]14C returned TDP1 cell CPT inconclusive and TDP1 cell noCPT -7%.
Screening Cc1cc2ccccc2n1-c1ccc(C(=O)N2CCC(C(=O)NCc3ccc(Cl)cc3)CC2)s1 returned TDP1 cell CPT 4.1µM* and TDP1 cell noCPT 3.7µM*.
Screening C=C1C[C@@H]2[C@H](CC[C@]3(C)C(=O)CC[C@@H]23)[C@@]2(C)C=CC(=O)C=C12 returned TDP1 cell CPT 16µM* and TDP1 cell noCPT 8.4µM*.
Screening O=C(/C=C/c1ccc(Cl)cc1)NC(=S)N1C[C@H]2C[C@H](C1)c1cccc(=O)n1C2 returned TDP1 cell CPT 3%, TDP1 cell noCPT -6%, ELG1 DNA repair 42%, HT1080 IDH1KD tx 2%, IL1B secr inh -18 and HT1080-NT tox 0%.
Screening COC(=O)C1=C(c2ccc(OC(F)(F)F)cc2)C[C@@H]2CC[C@H]1N2C(=O)NC(C)C returned TDP1 cell CPT 16µM*, TDP1 cell noCPT 21µM*, ELG1 DNA repair -12%, HT1080 IDH1KD tx 15%, IL1B secr inh 0 and HT1080-NT tox 12%.
Screening C[C@]12CCC(OC(=O)CCC(=O)O)CC1=CCC1C2CC[C@]2(C)C(=O)CCC12 (some centres not stated) returned TDP1 cell CPT 3%, TDP1 cell noCPT -22%, ELG1 DNA repair 3%, HT1080 IDH1KD tx 2%, IL1B secr inh -8 and HT1080-NT tox 6%.
`O=C(NCCc1ccccc1)[C@@H]1CC=C[C@@H]2CCN(Cc3ccc(Cl)c(Cl)c3)C(=O)[C@@H]21` gave TDP1 cell CPT 4µM*, TDP1 cell noCPT 10µM*, HT1080 IDH1KD tx -29%, IL1B secr inh 0 and HT1080-NT tox -22%.
Cc1c(Cl)cccc1NC(=O)CN1C(=O)C(C)N=C(c2ccccc2)c2ccccc21 (configuration not stated) was read as TDP1 cell CPT -15% and TDP1 cell noCPT 23µM*.
Screening CCOc1ccc2nc(NC(=O)c3cccn(Cc4ccc(Cl)cc4)c3=O)sc2c1 returned TDP1 cell CPT 0% and TDP1 cell noCPT 0%.
Screening CSCCC(c1nnnn1C1CCCC1)N1CCC2(CC1)C(=O)NCN2c1ccccc1 (configuration not stated) returned TDP1 cell CPT inconclusive, TDP1 cell noCPT inconclusive, HT1080 IDH1KD tx 0%, IL1B secr inh -24 and HT1080-NT tox -2%.
